Assay results reported in the supplement of paper PMC6555819.

Columns and labels:
Assay in all cases: PBM binding z-score (relative to random genomic background probes); higher = stronger binding; sequences stand for … in GC…GCGATTGACAGCGTAGAATGAAGG
[1] = test system: FXR:RXRa (NR concentration 270 nM, RXRa partner concentration 90 nM)
Outline: (§1)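 Regression normalization was applied to scanned fluorescence from custom Agilent 4×180K protein-binding microarrays. Before scanning, arrays were incubated 1 h with ligand-free nuclear receptor dimers, and binding was detected with antibodies against each partner (one per run). Binding z-scores use the random background probes as reference.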

[2] = test system: LXRa:RXRa (NR concentration 270 nM, RXRa partner concentration 90 nM)
Outline: as §1

[3] = test system: LXRa homodimer (NR concentration 270 nM)
Outline: as §1

[4] = test system: LXRb:RXRa (NR concentration 270 nM, RXRa partner concentration 90 nM)
Outline: as §1

[5] = test system: LXRb homodimer (NR concentration 270 nM)
Outline: as §1

[6] = test system: PPARa:RXRa (NR concentration 270 nM, RXRa partner concentration 90 nM)
Outline: as §1

[7] = test system: PPARg:RXRa (NR concentration 180 nM, RXRa partner concentration 90 nM)
Outline: as §1

[8] = test system: PPARg:RXRa 270nM:90nM, anti-RXR (NR concentration 270 nM, RXRa partner concentration 90 nM)
Outline: as §1

[9] = test system: PPARg:RXRa 30nM:10nM, anti-RXR (NR concentration 30 nM, RXRa partner concentration 10 nM)
Outline: as §1

[10] = test system: PPARg:RXRa 90nM:30nM, anti-RXR (NR concentration 90 nM, RXRa partner concentration 30 nM)
Outline: as §1

[11] = test system: PPARg:RXRa DBDmut IVT, anti-RXR (DBD mutation: RXRa K156A/R161A, NR concentration 270 nM, RXRa partner concentration 90 nM)
Outline: as §1

[12] = test system: PPARg:RXRa IVT, anti-PPARg (NR concentration 270 nM, RXRa partner concentration 90 nM)
Outline: as §1

[13] = test system: PPARg DBDmut:RXRa IVT, anti-PPARg (DBD mutation: PPARg1 K132A/R137A, NR concentration 270 nM, RXRa partner concentration 90 nM)
Outline: as §1

[14] = test system: PPARg DBDmut IVT, anti-PPARg (DBD mutation: PPARg1 K132A/R137A, NR concentration 270 nM)
Outline: as §1

[15] = test system: PPARg homodimer (NR concentration 180 nM)
Outline: as §1

[16] = test system: PXR:RXRa (NR concentration 270 nM, RXRa partner concentration 90 nM)
Outline: as §1

[17] = test system: PXR homodimer (NR concentration 270 nM)
Outline: as §1

[18] = test system: RARa:RXR (NR concentration 270 nM, RXRa partner concentration 90 nM)
Outline: as §1

[19] = test system: RARa homodimer (NR concentration 270 nM)
Outline: as §1

[20] = test system: RARb:RXRa (NR concentration 270 nM, RXRa partner concentration 90 nM)
Outline: as §1

Sequence	PBM binding z-score [1]	PBM binding z-score [2]	PBM binding z-score [3]	PBM binding z-score [4]	PBM binding z-score [5]	PBM binding z-score [6]	PBM binding z-score [7]	PBM binding z-score [8]	PBM binding z-score [9]	PBM binding z-score [10]	PBM binding z-score [11]	PBM binding z-score [12]	PBM binding z-score [13]	PBM binding z-score [14]	PBM binding z-score [15]	PBM binding z-score [16]	PBM binding z-score [17]	PBM binding z-score [18]	PBM binding z-score [19]	PBM binding z-score [20]
GATACAGGGTCAGCTAGAGACCAGAGTATGGAAA	4.21	2.28	-0.37	2.36	-0.416	4.54	3.4	3.33	0.781	2.29	1.1	2.34	0.401	-0.539	1.14	1.89	0.00163	2.98	0.39	3.53
GCATCTAGGTAATACAAGGTGAAAGTCCGATTGT	1.09	1.15	0.539	0.383	-0.273	1.5	0.956	0.984	0.0503	0.572	4.35	3.42	0.512	0.835	0.218	0.368	-0.443	0.737	-0.154	0.5
CCTAGTTGGTGAGGAGGTCACACACCGGATATGA	2.72	3.07	1.61	3.19	0.489	3.86	2.06	3.07	1.4	2.31	0.486	2.56	0.735	0.147	3.46	3.86	1.61	4.11	1.97	3.1
CCTTACGGGTCAAGGTTACAGCACGGGTGGTACG	5.94	3.96	0.209	2.99	-0.186	5.24	5.13	5.27	2.14	3.87	2.05	3.96	0.601	-0.0526	1.7	3.4	-0.0469	4.47	0.176	4.45
CGTCCAAGGTCGGAGAGGTCAGTGAATGCCGAGT	2.9	3.06	1.09	2.53	-0.761	3.1	0.524	2.01	0.133	1.16	0.725	1.17	-0.739	-1.35	1.93	4.6	7.89	3.59	1.21	3.76
CAAACTAGGTCACCGGAAGGTCAGAGTCCGCATG	5.32	4.74	2.63	4.09	0.598	5.96	9.65	7.46	5.57	7.33	8.5	8.94	4.78	2.92	4.96	4.71	0.703	6.14	2.03	5.31
TCTTGGAGATCAATAGAGGTTAAGAAAGTGCGCT	1.28	3.82	0.422	2.09	-0.451	1.94	-0.159	1.27	2.09	1.59	0.87	0.273	0.0631	-0.22	0.19	3.33	-0.00174	1.94	0.245	0.9
TCAGACACGTGAAGGTAACTCAGGTACGCAGTCG	0.454	1.57	-0.182	0.638	-0.58	0.588	0.903	1.81	3.41	2.58	2.01	0.0169	-0.15	-0.175	0.0115	0.416	-0.294	0.632	-0.256	0.338
CGAACTAGGGCAGAACAGGACAGTGAAGGATGAT	-0.103	-0.326	-0.302	-0.521	-0.666	1.4	2.24	1.47	0.448	0.819	5.8	5.34	0.749	1.12	0.692	-0.477	-0.0295	0.592	0.348	0.687
CCTGCTTGGTCAATGGTCAGCTAAAGCAGCTCGC	-0.266	-0.183	-0.536	-0.566	-0.491	-0.243	-0.553	0.82	-0.904	0.17	0.434	-0.107	-1.05	-0.884	0.138	-0.296	-0.881	0.00711	-0.943	1.01
GCATATGGGTAATACAAGGTGAAAGTCCGATTGT	0.428	1.27	0.16	0.226	-0.552	1.46	0.928	1.03	0.412	0.777	3.34	2.47	0.702	0.516	0.3	0.344	0.0703	1.08	0.617	0.416
TCTAGTAGGTTAGGGGCATTCAGAATGGCGTCGA	0.875	0.688	0.102	1.21	0.903	1.94	2	3.69	3.42	3.55	4.9	4.09	0.212	0.421	1.07	0.642	0.791	0.791	0.549	1.35
ACAGAAAGGTGATGAAGGTAACTCAGGCTATCAT	0.335	0.618	0.115	0.477	-0.456	1.51	1.02	1.12	0.27	0.787	0.962	1.45	0.665	0.683	0.688	0.335	0.0962	0.91	0.63	1.74
GCAGACAGGTGAAACGCAGGTAACTTAGGGTGGC	0.0644	-0.18	-0.522	-0.226	-1.05	0.666	0.771	0.226	-0.508	-0.022	1.09	0.626	-0.0838	-0.922	-0.576	-0.333	-0.519	0.279	-0.246	0.798
CCTGATAGGTCATGGTCAGCTAATCTACAGTATG	5.33	4.19	0.689	3.39	0.182	4.96	3.65	3.99	1.25	2.81	3.61	2.99	1.15	0.715	2.24	2.79	0.473	4.02	1.43	4.18
CCTACTGGTCCATTCAGAGGTCATTGATCATATG	2.73	4.6	7.06	3.9	1.12	3.32	0.652	1.92	0.224	1.05	0.337	1.32	-0.102	0.307	3.17	4.52	4.29	4.42	1.99	2.89
TGTCGGAGGACACGAAGGTCAGAGCTTTCCAGAG	1.23	1.44	-0.131	0.759	-0.905	1.81	0.574	1.14	-0.39	0.47	-0.402	1.54	-0.86	-0.906	1.05	1.79	0.826	1.84	0.146	3.46
ATCGAAAGGTCGAGGTGAGTATAGAGAAAGGGAA	4.21	3.57	0.072	2.77	0.504	4.79	3.78	3.66	1.28	2.62	0.752	2.38	0.636	0.688	1.8	2.49	0.362	3.37	0.75	4.18
CGAACTAGGTCATTGACAGGACAGTGATTAGTAA	4.44	3.04	0.786	2	-0.0597	4.69	7.36	6.17	3.71	6.08	8.18	8.17	4.22	2.86	1.7	1.91	0.608	2.36	0.564	3.62
ACTATGAGTTGAGACGAGGGCAACCGATAGGTTG	1.25	0.578	-0.194	0.311	-0.0217	0.709	0.835	0.44	0.0728	0.0976	-0.225	0.397	0.408	-0.21	0.118	3.34	0.321	1.23	-0.00647	1.32
ATCTCTAGGTAAAGTTCGGTGAAAGATCGATAGA	0.889	1.94	0.491	0.602	0.935	1.22	1.55	2.48	1.27	2.34	2.6	2.15	1.46	1.56	0.996	0.633	0.941	0.644	1.22	0.896
ACTATTAGTTGGCTTAGGGCAACCGATACGACGC	0.0688	-0.0139	0.0233	-0.136	0.573	-0.171	0.739	-0.00108	0.0765	0.0615	0.277	0.0103	0.854	1.29	0.354	-0.139	0.29	0.151	0.786	0.506
ATCGAAAGGTGGAGGTGAGTATAGAGAAAGGGAA	0.433	0.583	-0.00361	0.504	0.617	0.622	0.263	0.302	0.265	0.243	-0.413	0.772	-0.138	-0.168	0.613	0.147	0.659	0.0317	1.06	1.28
GCTAGCTGGTCAGTAAAAGGTCACACACCGGTCG	3.2	4.47	4.35	3.88	0.195	4.21	2.43	4.13	1.46	3.75	0.546	2.35	0.0238	-0.213	5.71	5.04	0.209	6.16	2.36	4.23
TATACAGGGTCAAAGGCCATAGTACGAATGTCGA	7.3	6.15	2.85	5.09	2.38	6.27	9.09	7.76	6.42	8.54	2.29	5.22	3.81	1.65	2.99	4.83	0.657	6.64	1.1	4.56
TCGAGTAGGTTACCAATGGCGCATTCAGCTTTCT	0.273	0.571	-0.489	0.382	-0.736	0.977	0.185	1.23	1.11	1.17	3.69	2.51	0.479	-0.462	-0.236	0.00763	-0.811	0.064	-0.676	0.628
TCATATAGGTAAATGCTAGGAGAAAGTCCGATCT	0.665	0.615	0.0582	0.346	0.0208	0.892	0.807	2.25	3.95	3.15	3.74	1.59	1.52	1.09	0.813	0.458	0.215	0.385	0.843	0.136
CGTCCAAGGTCAATGCTAGGTCAGTTAAAGCATT	6.86	5.46	3.07	4.57	0.641	5.2	3.88	4.44	1.26	3.34	3.07	3.94	0.0858	0.055	4.36	4.89	1.22	5.78	1.02	5.21
